Experimental data taken from PubChem BioAssay AID504773 (Broad Institute, 2011).
Measured potencies and affinities stand elsewhere.

target: Golgi-associated PDZ and coiled-coil motif-containing protein (Homo sapiens) (UniProt Q9HD26); assay: CAL PDZ peptide-binding inhibitors, dose response, biochemical, fluorescence polarization, Cerulean-tagged CAL PDZ, cherry-picks (AID 504773); details: 1 h; series mostly up to 50 µM; activity change, negative = inhibition: at the top concentration;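 also: 0% = DMSO neutral wells and -100% = excess unlabeled competitor peptide wells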

Activity change, negative = inhibition, inactive:
CCOC(=O)CCNC(=O)N1CCCC(CNS(=O)(=O)Cc2ccccc2)C1 (configuration not stated) -0.597%
Cc1ccc(-c2nnn(CC(=O)N(CCN3CCOCC3)C(C(=O)NC(C)(C)C)c3ccc(C)o3)n2)cc1 (configuration not stated) 7.03%
COc1ccc(CSc2ncnc3sccc23)cc1F 1.14%
C=CCN1C(=O)/C(=C/c2ccsc2)SC1=S -19.4%
Cc1ccc(Cl)c2c(N=Nc3ccccc3)c(O)[nH]c12 19%
COCCN(C(=S)Nc1ccccc1OC)C1CCN(C(C)C)CC1 7.01%
CCCCNC(=O)c1ccc(-n2c(=S)[nH]c3ccccc3c2=O)cc1 -57.6%
Cc1ccc(/C=N/NC(=O)NN(C)c2ncc(C(F)(F)F)cc2Cl)cc1 9.61%
CCCCOc1ccc(C(=O)N2CCNC(=O)C2CC(=O)OC(C)C)cc1 (configuration not stated) -13.6%
O=C(COc1ccc(Cl)cc1Cl)Nc1nnc(C2=COCCO2)o1 0.72%
Cc1cc(C(=O)CN2CCCC2)c(C)n1-c1ccc(Cl)cc1 -32%
O=C(OCC(=O)N1CCOCC1)c1ccc[nH]c1=O 33.5%
CC(C)c1ccc(CNC(=O)C(=O)NCCCn2ccnc2)cc1 -10.6%
Cc1cc(NC(=O)Cc2ccc(Br)cc2)no1 -28.3%
CS(=O)(=O)N(CC(=O)N1CCOCC1)c1cccc(F)c1 6.89%
CC(C)=Cc1oc2ccc([N+](=O)[O-])cc2c1N1CCOCC1 14.7%
C/C(CC(=O)Nc1ccc(C)c(Cl)c1)=N\NC(=O)Cc1cnc(N)s1 14.7%
CN=c1scc(C)n1/N=C/c1cc(Br)c(O)c(Br)c1 12.3%
O=C(CCC(=O)N1CCN(c2ccccc2F)CC1)N1CCN(c2ccccc2)CC1 -7.56%
Cc1ccc(S(=O)(=O)N2CCN(C(=O)c3cc(=O)c4ccccc4o3)CC2)cc1 -30.3%
NC(=O)C1CCN(c2ncccc2[N+](=O)[O-])CC1 -12.7%
Cn1c(=O)c2c(ncn2CC(=O)Nc2nc(-c3ccccc3Cl)cs2)n(C)c1=O 6.53%
CCN(CC)S(=O)(=O)c1cc(C(=O)Oc2ccccc2OC)ccc1OC 14.1%
N#C/C(=C\c1c[nH]c2ccccc12)C(=O)NC1CC1 -24%
O=C(Nc1ccccc1Cl)Nc1cccnc1Cl -19.9%
CCOc1ccc(NC(=O)c2nsc(Cl)c2Cl)cc1 10.5%
C=CCOC(=O)C1=C(C)Nc2nc3ccccc3n2C1c1ccncc1 (configuration not stated) 6.47%
O=C(O)c1ccc(S(=O)(=O)c2ccc3c(c2)C(=O)N(c2ccccc2[N+](=O)[O-])C3=O)cc1 -12.8%
O=C1CSC(=Nc2ccccc2Cl)N1 5.39%
COCC(=O)Nc1ccc2nc3n(c(=O)c2c1)CCCCC3 -29.6%
Cc1ccnc2nc(C(=O)OCCOc3ccc(F)cc3)nn12 -16.9%
Cc1nn(C)cc1CN(C)C(=O)c1nn2c(c1Br)NC(c1cccs1)CC2C(F)(F)F (configuration not stated) 23.8%
CN(c1nc(-c2ccc(Br)cc2)cs1)C1CCS(=O)(=O)C1 (configuration not stated) 28.1%
Cc1ccc(C)c(N(CC(=O)NC(C)(C)C)C(=O)CCC(=O)Nc2nccs2)c1 3.45%
Cc1ccccc1S(=O)(=O)NC(=NCc1ccc(F)cc1)c1ccccc1 -1.95%
Cc1cc(=O)n2c3ccccc3n(CC(O)CN3CCN(CCO)CC3)c2c1C#N (configuration not stated) -14.9%
CCCCN(CCCC)CCNC(=O)c1ccc2nc(-c3ccccc3NC(C)=O)c(=O)[nH]c2c1 24.7%
